Records with an inconclusive call do not appear. Calls of active or inactive are those of the source. Calls follow the shape of the dose curve; as a rule, active = well fitted cell-killing curve with a large enough effect; inconclusive = small, poorly fitted or top-dose-only effect, or effect the other way; inactive = no such curve, though single readings can be large or run the other way.
Potency is read from the fitted curve at half-maximal effect.

This assay is described as follows: Quantitative High-Throughput drug screen in 47 multiple myeloma cell lines against the NCATS MIPE library collection: INA6_PLB cell viability assay (AID 1918965; also: nearly all actives have a fitted effect of over 55% in size). The settings on record: INA6 myeloma viability, CellTiter-Glo ATP luminescence, 48 h; series mostly up to 45.8 µM. From the text:
PI: Beverly A. Mock Ph.D.
Laboratory of Cancer Biology and Genetics,
Center for Cancer Research, National Cancer Institute,
National Institute of Health, Bethesda, Maryland
Drug resistance and disease progression are common in multiple myeloma (MM) patients, underscoring the need for new therapeutic combinations. […] We hypothesized that effective combinations would reduce MYC expression and enhance p16 activity. […] These preclinical data identify potentially useful drug combinations for evaluation in drug-resistant MM and reveal potential mechanisms of combined drug sensitivity.
Described herein is the primary MIPE qHTS used to cherrypick compounds. Validated compounds were then further tested for potential synergistic activiy.
[1] Peat TJ, Gaikwad SM, Dubois W, Gyabaah-Kessie N, Zhang S, Gorjifard S, Phyo Z, Andres M, Hughitt VK, Simpson RM, Miller MA, Girvin AT, Taylor A, Williams D, D'Antonio N, Zhang Y, Rajagopalan A, Flietner E, Wilson K, Zhang X, Shinn P, Klumpp-Thomas C, McKnight C, Itkin Z, Chen L, Kazandijian D, Zhang J, Michalowski AM, Simmons JK, Keats J, Thomas CJ, Mock BA. Drug combinations identified by high-throughput screening promote cell cycle transition and upregulate Smad pathways in myeloma. Cancer Lett. 2023 Aug 1;568:216284. doi: 10.1016/j.canlet.2023.216284. Epub 2023 Jun 24. PMID: 37356470; PMCID: PMC10408729.
SEQUENCE No. (e.g., 1, 2, 3, etc.); […] (e.g., Cells, Incubation, Reagent, etc.); VALUE and DESCRIPTION.
1; Cells; 5 uL; white, solid bottom 1536-well Greiner assay plate.
2; Compounds; 23 nL; Kalypsis pin tool (Wako USA) equipped with a 1536-well pin head to transfer to the assay plates.
3; Incubation; 48 hours; 37C incubation.
4; Reagent;5uL; CellTiter Glo (Promega).
5; Detector; 425V; Luminescence; Viewlux PerkinElmer.
NOTES (numbers refer to Sequence numbers above)
1. The cell-based screening methods employed in this study were like those previously published. Briefly, the corresponding myeloma cell lines were screened in 1,536-well plates with 500 cells, 5-uL per well for inhibition of cell viability (assessed by measuring ATP levels with CellTiterGlo).
2. NCATS MIPE 4.0 library of approved and investigational drugs were added using the Kalypsis pin tool. Wells treated with DMSO only for 100% viability and media only wells for 0% viability were used as controls.
3. The assay plates were covered and incubated for 48 hours in a 37C, 5% CO2 incubator with controlled humidity.
4. After 48 hours, CellTilter-GloTM luminescent substrate mix (Promega) reagent was added to the assay plate and plates we incubated for 5 min at room temperature.
5. Signal was measured as median relative luminescence units on a ViewLux (PerkinElmer) multiplate reader.
[1] Heske CM, Davis MI, Baumgart JT, Wilson K, Gormally MV, Chen L, Zhang X, Ceribelli M, Duveau DY, Guha R, Ferrer M, Arnaldez FI, Ji J, Tran HL, Zhang Y, Mendoza A, Helman LJ, Thomas CJ. Matrix Screen Identifies Synergistic Combination of PARP Inhibitors and Nicotinamide Phosphoribosyltransferase (NAMPT) Inhibitors in Ewing Sarcoma. Clin Cancer Res. 2017 Dec 1;23(23):7301-7311. doi: 10.1158/1078-0432.CCR-17-1121. Epub 2017 Sep 12. PMID: 28899971; PMCID: PMC6636827.
(In general: In ATP-based viability assays light output follows the ATP content of the culture.)
Take `O=c1c(-c2ccc(O)cc2)coc2cc(OC3O[C@H](CO)[C@H](O)[C@H](O)[C@H]3O)cc(O)c12` (stereo not given in full): the Potency is 10.5 µM (active).

`COc1ccc(Cc2nccc3cc(OC)c(OC)cc23)cc1OC`: the Potency is 20.9 µM (active).

With `C[C@H](NC(=O)C(=O)Nc1ccccc1C(C)(C)C)C(=O)N[C@@H](CC(=O)O)C(=O)COc1c(F)c(F)cc(F)c1F`, the Potency is 18.7 µM (active).

In the case of `CS(=O)c1ccc(-c2nc(-c3ccc(F)cc3)c(-c3ccncc3)[nH]2)cc1` (stereo not given), the Potency was 3.4 µM (active).

With `N[C@@]1(C(=O)O)CS(=O)(=O)[C@H]2[C@H](C(=O)O)[C@H]21`, the Potency is 14.8 µM (active).

Consider `C=C1C(=O)[C@@]23C(CC[C@@H]1[C@H]2O)[C@@]12CO[C@]3(O)[C@@H](O)[C@@H]1C(C)(C)CC[C@@H]2O` (stereo not given in full), for which the Potency was 1.18 µM (active).

As for `CC[C@H]1OC(=O)[C@H](C)C(=O)[C@H](C)[C@@H](O[C@H]2O[C@H](C)C[C@H](N(C)C)[C@@H]2O)[C@](C)(OC)C[C@@H](C)C(=O)[C@H](C)[C@H]2N(CCCCn3cnc(-c4cccnc4)c3)C(=O)O[C@]12C`, the Potency result is “inactive”.

Take `O=c1cc(CN2CCOCC2)occ1OCCCCCSc1ccnc2cc(C(F)(F)F)ccc12`: the Potency was 7.43 µM (active).

As to `CN[C@@H](C)C(=O)N[C@H]1CN(C(=O)CC(C)C)CC[C@H]2CC[C@@H](C(=O)NC(c3ccccc3)c3ccccc3)N2C1=O`, the Potency is 8.33 µM (active).

On to `CC1(C)S[C@H]2[C@H](NC(=O)[C@@H](N)c3ccc(O)cc3)C(=O)N2[C@@H]1C(=O)O`, for which the Potency was 20.9 µM (active).

On to `c1ccc2c(-c3cnn4cc(-c5ccc(N6CCNCC6)cc5)cnc34)ccnc2c1`, for which the Potency is 2.35 µM (active).

`Nc1ncnc2c1ncn2[C@@H]1O[C@H](CO)C[C@@H]1O`: the Potency entry is “inactive”.

Regarding `CC(C)[C@H](CO)Nc1nc(Nc2ccc(C(=O)O)c(Cl)c2)c2ncn(C(C)C)c2n1`, the Potency is 0.059 µM (active).

Consider `CC[C@@]1(O)C[C@H](O[C@H]2C[C@H](N(C)C)[C@H](O[C@H]3C[C@H](O)[C@H](O[C@H]4CCC(=O)[C@H](C)O4)[C@H](C)O3)[C@H](C)O2)c2c(cc3c(c2O)C(=O)c2c(O)cccc2C3=O)[C@@H]1C(=O)OC`, for which the Potency is 0.0662 µM (active).

Take `CC(=O)N(C)C1(c2ccccc2)CCN(CCC[C@]2(c3ccc(Cl)c(Cl)c3)CCCN(C(=O)c3ccccc3)C2)CC1`: the Potency was 10.5 µM (active).

For `O=C(Nc1cccc(Br)c1)c1cccc(S(=O)(=O)N2CCCCCC2)c1`, the Potency is 18.7 µM (active).

Turning to `CC1(C)CCC2=C(O1)c1ccccc1C(=O)C2=O`, the Potency was 20.9 µM (active).

On to `O=c1c(O)c(-c2ccc(O)cc2)oc2cc(O)cc(O)c12`, for which the Potency was 16.6 µM (active).

With `COc1cccc(-c2cc(=O)c3ccccc3o2)c1N`, the Potency was 2.35 µM (active).

Regarding `O=C(OCC#CCSc1nnc(-c2cccc3ccccc23)o1)c1cc2ccccc2s1`, the Potency entry is “inactive”.

Regarding `NC(=O)c1ccc2nc(-c3ccc(Oc4ccc(Cl)cc4)cc3)[nH]c2c1`, the Potency was 0.0209 µM (active).

Regarding `COc1cc(N2CCC(N3CCN(C)CC3)CC2)ccc1Nc1ncnc(Nc2ccccc2S(=O)(=O)C(C)C)n1`, the Potency is 14.8 µM (active).

Take `CCOC(CN1C(=O)[C@](CC(=O)Nc2ccc(C)cc2)(NC(=O)Nc2ccc(C)cc2)c2ccccc21)OCC`: the Potency is 23.5 µM (active).

`O=C(Nc1c(Cl)cncc1Cl)c1ccc(OC(F)F)c(OCC2CC2)c1`: the Potency is 37.2 µM (active).

As for `O=C(NCc1ccccc1)c1csc(Nc2ccncn2)n1`, the Potency is 11.8 µM (active).

For the compound `O=C1NC(=O)C(=Cc2ccc3nccnc3c2)S1`, the Potency is 7.24 µM (active).

As to `O=C(Nc1ccccc1-c1cn2c(CN3CCNCC3)csc2n1)c1cnc2ccccc2n1`, the Potency was 9.35 µM (active).

Turning to `N[C@H](CSC(c1ccccc1)(c1ccccc1)c1ccccc1)C(=O)O`, the Potency is 7.43 µM (active).

`O=c1cc(N2CCOCC2)oc2c(-c3cccc4c3sc3ccccc34)cccc12`: the Potency was 2.96 µM (active).

In the case of `COc1cc2ncnc(Nc3ccc(F)c(Cl)c3)c2cc1OCCCN1CCOCC1`, the Potency is 5.4 µM (active).

With `Clc1ccc(-c2nc3sccn3c2C=NOCc2ccc(Cl)c(Cl)c2)cc1`, the Potency entry was “inactive”.

Regarding `Cc1cccc(Nc2nc(-c3ccncc3)cs2)c1`, the Potency was 18.7 µM (active).

Regarding `CC(C)(Cc1ccc2ccccc2c1)NC[C@@H](O)COc1cccc(Cl)c1C#N`, the Potency entry was “inactive”.

As to `COc1ccc(-c2coc3cc(O)ccc3c2=O)cc1`, the Potency entry is “inactive”.

As for `Oc1ccc(C2CCN(c3ccnc4ccccc34)CC2)cc1O`, the Potency is 7.43 µM (active).

Turning to `CC=C(C)C(=O)O[C@H]1C(C)=C[C@]23C(=O)[C@@H](C=C(CO)[C@@H](O)[C@]12O)[C@H]1[C@@H](C[C@H]3C)C1(C)C`, the Potency is 0.0066 µM (active).

As to `NC(=O)c1cccc(-c2cc(Nc3ccc(OC(F)(F)F)cc3)ncn2)c1`, the Potency was 14.8 µM (active).

Regarding `COCCOC(=O)C1=C(C)NC2=C(C(=O)CC(c3ccccc3OC)C2)C1c1cccc(O)c1` (stereo not given), the Potency is 1.66 µM (active).

`Nc1ncnc2c1nc(Cl)n2[C@@H]1O[C@H](CO)[C@@H](O)[C@@H]1O`: the Potency was 2.09 µM (active).

For the compound `COc1cc(Nc2ncc(F)c(Nc3ccc4c(n3)NC(=O)C(C)(C)O4)n2)cc(OC)c1OC`, the Potency was 1.18 µM (active).

For the origin of these results see PubChem BioAssay (NCATS).
